The values below come from PubChem BioAssay AID2546 (National Center for Advancing Translational Sciences (NCATS), 2010).

The whole screen tested about 310,000 compounds, of which about 11,000 (3.5%) were called active. Inconclusive results (about 8%) are left out. Calls follow the shape of the dose curve; as a rule, active = well fitted inhibition curve with a large enough effect; inconclusive = small, poorly fitted or top-dose-only effect, or effect the other way; inactive = flat fitted curve, though single readings scatter. The full list was thinned out, with actives kept by preference.
% is scaled to controls: 0 for no effect and ±100 for the full control effect; potency is read from the fitted curve at half-maximal effect.

This experiment can be described thus: VP16 counterscreen qHTS for inhibitors of ROR gamma transcriptional activity.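 Also: Gal4-VP16 expression switched on by copper sulfate through the metallothionein promoter; nearly all actives have a fitted effect of over 50% in size.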 Conditions: Drosophila S2 Gal4-VP16 UAS-luciferase, luminescence, 20 h; series mostly up to 53.6 µM; activity, negative = inhibition: at the top concentration.
Turning to `Cc1cccc(S(=O)(=O)CC(=O)Nc2nc(-c3ccccc3)cs2)c1`, the “activity, negative = inhibition” value was 0.641% (inactive).
As to `CCOC(=O)c1cnc(-c2ccccc2)nc1Oc1ccc(C)cc1`, the “activity, negative = inhibition” value was -6.34% (inactive).
For `Cc1cc(S(=O)(=O)c2cc3ccc(O)c(C)c3oc2=O)ccc1F`, the “activity, negative = inhibition” value is -6.11% (inactive).
For `Cc1nc2cc3c(cc2s1)OCO3`, the “activity, negative = inhibition” value is -16.5% (inactive).
Regarding `CCOc1ccccc1N=C1NC(=O)CS1`, the “activity, negative = inhibition” value was -5.01% (inactive).
As for `CCCc1ccc(OCC(O)CN2CCN(C(=O)OCC)CC2)cc1` (stereo unspecified), the “activity, negative = inhibition” value was -1.66% (inactive).
Regarding `CC(C)(C)C1CCC(=NNC(=O)c2cc(-c3ccccc3)n[nH]2)CC1` (stereo unspecified), the Potency is 20 µM (active).
In the case of `NS(=O)(=O)c1ccc(Nc2nc(-c3ccccc3)cs2)cc1`, the “activity, negative = inhibition” value was -27.5% (inactive).
Take `CC(C)c1ccc(C2C(C(=O)c3ccco3)=C(O)C(=O)N2CC2CCCO2)cc1` (stereo unspecified): the “activity, negative = inhibition” value is 15.4% (inactive).
`Cc1nn(-c2ccccc2)c2c1c(C)c(CCC(=O)NCC1CCCO1)c(=O)n2C` (stereo unspecified): the “activity, negative = inhibition” value was -5.19% (inactive).
Regarding `COc1ccc(CCNC(=O)c2cnc(Cl)c(Cl)c2)cc1`, the “activity, negative = inhibition” value was -1.08% (inactive).
In the case of `O=C(Nc1ccc(NC(=O)c2cccs2)cc1)c1ccc2ccccc2c1`, the “activity, negative = inhibition” value is 4.21% (inactive).
As to `COc1ccc(CCNC(=O)CSCc2ccc(Br)cc2)cc1OC`, the “activity, negative = inhibition” value was 1.85% (inactive).
On the same count and under the same terms, next, `CCN(CC)S(=O)(=O)c1ccc(-c2cn3ccc(C)cc3n2)cc1`: 4.17% (inactive).
Still for that read-out and setting: next, `O=C(/C=C/c1ccccc1[N+](=O)[O-])NCC1CCCO1` (stereo unspecified): 3.92% (inactive); `COc1cc(/C=N/NC(=O)Cc2ccccc2)cc(OC)c1OC`: -3.11% (inactive).
Take `CC(=O)NC(=S)Nc1ccc(NC(=S)NC(=O)c2ccc([N+](=O)[O-])cc2)cc1`: the “activity, negative = inhibition” value is -20.7% (inactive).
Regarding `CC1CCN(c2ccc(S(=O)(=O)Nc3cc(C(=O)O)cc(C(=O)O)c3)cc2[N+](=O)[O-])CC1`, the “activity, negative = inhibition” value was -8.43% (inactive).
Still for that read-out and setting: next, `COc1ccc(NC(=O)c2nc(-n3nc(C)cc3C)ccc2Cl)cc1Cl`: -2.58% (inactive).
For the compound `COc1ccc2oc(C(=O)NCC(Cc3ccccc3)N(C)C)c(C)c2c1` (stereo unspecified), the “activity, negative = inhibition” value was -12.4% (inactive).
On to `Cc1cc(C)cc(N(CC(=O)NC2CCCC2)C(=O)CCC(=O)Nc2cc(C)on2)c1`, for which the “activity, negative = inhibition” value is -10.9% (inactive).
Same read-out and setting: next, `COc1ccccc1C(=O)N(C1=NC(C)CS1)c1ccc(Cl)cc1` (stereo unspecified): -11.6% (inactive); `COCCN1C(=O)C(=O)/C(=C(/O)c2ccc(S(=O)(=O)N3CCOCC3)cc2)C1c1ccc(OC)c(OC)c1` (stereo unspecified): 1.7% (inactive); `Cc1c(C)c2ccc(OCC(=O)N3CCN(c4cccc(Cl)c4)CC3)cc2oc1=O`: -5.7% (inactive).
For the compound `O=C1C=CC(=O)N1c1ccc(N2CCCCC2)cc1`, the Potency was 8.91 µM (active).
Take `Cc1ccccc1-c1n[nH]c(=S)n1C`: the Potency is 7.94 µM (active).
On to `O=C(O)c1ccc2c(=O)n3c(nc2c1)/C(=C/c1ccc(OC(F)F)cc1OC(F)F)CC3`, for which the “activity, negative = inhibition” value was -2.9% (inactive).
For the compound `Cc1cnc(NC(=O)c2ccccn2)s1`, the Potency is 4.47 µM (active).
Take `O=S(=O)(Nc1cccc(-n2cnnn2)c1)c1cnc(Cl)c(Cl)c1`: the “activity, negative = inhibition” value was -5.26% (inactive).
`COc1ccc(C(CCN2CCOCC2)c2c(OC)cc(OC)c3c2OC(=O)CC3c2ccc(OC)cc2)cc1` (stereo unspecified): the “activity, negative = inhibition” value is -26.9% (inactive).
For the compound `CCCCc1nc2cc(C(=O)NCCc3cnn(C)c3)ccc2o1`, the “activity, negative = inhibition” value was -4.88% (inactive).
Turning to `COC(=O)c1ccc(N2CCOCC2)c(NC(=O)c2ccc(Br)o2)c1`, the “activity, negative = inhibition” value is -9.5% (inactive).
Consider `Cc1ccc(C)c(-n2c(SCC(=O)O)nc3sc4c(c3c2=O)CCCC4)c1`, for which the “activity, negative = inhibition” value is -15.4% (inactive).
For the compound `CC1=C(C(N)=O)C(c2ccc(F)cc2)n2nc(CCCO)nc2N1` (stereo unspecified), the “activity, negative = inhibition” value was 7.17% (inactive).
For the compound `CCOC(=O)c1c(C)[nH]c2c1-c1ccccc1C(=O)C2=O`, the Potency was 2.82 µM (active).
Turning to `CCCn1cc(S(=O)(=O)c2ccc(C)cc2)c(=O)c2cc(OCC)ccc21`, the “activity, negative = inhibition” value is 1.59% (inactive).
